Hit rate of the full screen: of about 200,000 compounds, about 110 (0.055%) were called active. Rule as the data show it: active = inhibition above about 50%; inactive = the rest. Shown is part of a subset that was picked to be rich in actives. Where a SMILES comes first, the peptide text is derived from it. [ ]: non-standard residue; d: D form. ξ: configuration not given here. ξM = CSCCC(N)C(=O)O
molecular target: Serine/threonine-protein kinase D1 (Homo sapiens) (UniProt Q15139); test: inhibitors of human PKD1 kinase, biochemical, fluorescence polarization (AID 797); settings: PKD1 kinase fluorescence polarization assay; hits give high values; concentration not given here
Sequence (Q15139 whole entry, looked up): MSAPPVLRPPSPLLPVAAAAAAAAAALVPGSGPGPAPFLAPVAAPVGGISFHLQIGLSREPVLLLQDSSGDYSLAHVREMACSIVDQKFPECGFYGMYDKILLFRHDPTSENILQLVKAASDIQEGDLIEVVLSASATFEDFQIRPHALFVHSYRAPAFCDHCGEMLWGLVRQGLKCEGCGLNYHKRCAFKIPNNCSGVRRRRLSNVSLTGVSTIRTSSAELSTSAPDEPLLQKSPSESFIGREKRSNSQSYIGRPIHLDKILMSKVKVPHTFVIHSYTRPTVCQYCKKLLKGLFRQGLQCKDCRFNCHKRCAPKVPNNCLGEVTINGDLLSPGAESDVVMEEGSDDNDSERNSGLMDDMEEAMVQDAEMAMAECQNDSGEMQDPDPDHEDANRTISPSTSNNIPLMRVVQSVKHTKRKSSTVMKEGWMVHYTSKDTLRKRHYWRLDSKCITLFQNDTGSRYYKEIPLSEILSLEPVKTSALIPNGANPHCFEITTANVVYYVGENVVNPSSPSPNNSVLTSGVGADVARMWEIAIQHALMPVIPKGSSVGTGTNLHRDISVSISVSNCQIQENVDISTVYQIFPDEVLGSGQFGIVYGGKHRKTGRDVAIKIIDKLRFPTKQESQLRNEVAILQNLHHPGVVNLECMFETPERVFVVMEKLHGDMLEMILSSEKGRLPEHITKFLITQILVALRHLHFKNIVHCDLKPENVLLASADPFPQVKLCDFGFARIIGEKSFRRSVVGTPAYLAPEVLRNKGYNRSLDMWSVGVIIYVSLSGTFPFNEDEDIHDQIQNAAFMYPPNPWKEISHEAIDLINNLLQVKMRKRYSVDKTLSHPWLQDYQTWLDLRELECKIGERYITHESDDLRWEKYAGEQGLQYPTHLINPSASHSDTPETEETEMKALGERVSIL

inhibition, inactive:
O=C(Nc1cccnc1)c1ccc(Cl)cc1[N+](=O)[O-] -1.12%, O=C(CN1CCOCC1)Nc1c(Cl)cc(Cl)cc1Cl -2.42%, S=C(NN=C1CCN(Cc2ccccc2)CC1)NC1CCCCC1 1.24%, CCCOC(=O)c1ccc(N2C(=O)c3ccccc3C2=O)cc1 1.49%, COC(=O)c1ccccc1SC1CC(=O)N(c2cccc(C)c2)C1=O (stereo not given) -3.82%, CCCCn1nc(C(=O)OCC(=O)Nc2sccc2C(N)=O)c2ccccc2c1=O 4.31%, O=C(NCCCN1CCOCC1)c1ccc(N2CCCC2)c([N+](=O)[O-])c1 -1.03%, CC(C)N1CCC(=NNc2ccc([N+](=O)[O-])cc2S(=O)(=O)N2CCOCC2)CC1 -0.4%, Cc1cc(N2CCN(C)CC2)nc2ccc(NC(=S)N3CCOCC3)cc12 -7.15%, CCCCCC(=O)NC(=S)NNC(=O)c1ccc([N+](=O)[O-])cc1 -0.76%, CCC(=O)Nc1ccc(C(=O)N2CCN(C(=O)c3ccco3)CC2)cc1 2.96%, Cc1nc2cc(NC(=O)NC3CC3)ccc2n1C -0.99%, CC(C)c1ccc(-c2noc(C3CCCN(S(C)(=O)=O)C3)n2)cc1 (stereo not given) 0.73%, O=C(CN1CCN(c2ccc(O)cc2)CC1)Nc1cc(S(=O)(=O)N2CCOCC2)ccc1Cl 1.7%, COC(=O)CNC(=O)C(CCSC)NC(C)=O (stereo not given) (Ac-[ξM]-Gly-OMe) 9.67%, Cc1cn(C)c(=O)n(C)c1=O 1.43%, CCC(=O)NC(=S)Nc1ccc(NC(=O)c2ccco2)c(Cl)c1 -0.32%, O=C(/C=C/c1ccc2c(c1)OCO2)NCc1cn2cc(Cl)ccc2n1 -5.4%, CC(C)NC(=S)N1CCN(C(c2ccccc2)c2ccccc2)CC1 3.7%, CCCCSc1nc2ccccc2[nH]1 -6.36%, COC(=O)NNC(=O)C1CCC(C)CC1 (stereo not given) -3.54%, S=c1[nH]cc(-c2ccc(Cl)cc2)n1-c1ccccc1 -3.56%, CN(CCc1cn[nH]c1)C(=O)CC1C(=O)NCCN1Cc1cccc(Oc2ccccc2)c1 (stereo not given) -3.31%, CCC(C)NC(=O)/C=C/c1ccc(S(=O)(=O)NCc2ccco2)cc1 (stereo not given) 7.02%, COc1cc(OC)c(C(=O)OC(C)C(=O)Nc2cc(C(F)(F)F)ccc2Cl)cc1OC (stereo not given) 8.47%, O=C(NN1C(=O)C2C3C=CC(O3)C2C1=O)c1ccncc1 (stereo not given) -9.52%, OCCCC1CCCCN1Cc1nc(Cc2ccccc2Cl)no1 (stereo not given) 0.81%, O=C(CSc1ccc(-c2ccc(F)cc2)nn1)Nc1ccc2c(c1)OCCO2 -0.29%, CCCCC(=O)Nc1ccc(C(=O)Nc2cc(C(F)(F)F)ccc2Cl)cc1 -1.39%, O=C(Cc1c[nH]c2ccccc12)N/N=C/c1cccc(F)c1 12.4%, O=C(CN1C(=O)NC2(CCCCCC2)C1=O)NC1CC1 -5.29%, CC1=NN(C(=O)CCCc2ccccc2)C(O)(C(F)(F)F)C1 (stereo not given) -2.79%, CCNC(=O)CC1C(=O)N(c2ccc(F)cc2)C(=O)N1Cc1cccs1 (stereo not given) 4.62%, O=C(CSc1ccc(-c2cccs2)nn1)Nc1ccccc1F 2.17%, CC(=O)Nc1ccc(NC(=S)NC(=O)/C=C/c2ccccc2)cc1 -7.92%, O=C(CC1NCCc2ccccc21)Nc1cccc(Cl)c1 (stereo not given) -4.65%, Cc1cc(C)cc(C(=O)NC(=S)Nc2ccc3[nH]c(=O)[nH]c3c2)c1 20.7%, CCCn1c(NC(=O)C23CC4CC(CC(O)(C4)C2)C3)nc2ccccc21 -0.11%, O=C(N/N=C/c1cccc([N+](=O)[O-])c1)C1CC(=O)N(c2ccc(Br)cc2)C1 (stereo not given) 0.4%, CCOC(=O)C(CC)/C(C)=N\NC(=O)c1cccc(C)c1 (stereo not given) -4.87%, C/C(N)=C(/C#N)C(=O)COC(=O)c1cc(-c2cccc(Br)c2)nc2ccccc12 -0.94%, Cc1ccc(S(=O)(=O)Cc2cc(-c3ccc(Cl)cc3)no2)cc1 -1.03%, CCCCCCNCCn1cnc2c(N)ncnc21 6.16%, C/C(CC(=O)Nc1cccc(C(F)(F)F)c1)=N\NC(=O)C(=O)NCC(C)C 3.3%, Cc1cc(/C=C(/C#N)C(=O)Nc2ccc(Cl)cc2)c(C)n1-c1cccnc1 1.34%, Cc1ccc2c(c1)N(CC(=O)N(Cc1ccccn1)Cc1ccco1)C(=O)C(C(C)C)O2 (stereo not given) -5.96%, Cc1ccc(-c2nnc(SCC(=O)N/N=C/c3cccs3)n2-c2ccc(C)cc2)cc1 -3.67%, COc1ccc(N=C2SC(C(=O)Nc3ccc(F)cc3)CC(=O)N2C)cc1 (stereo not given) -4.67%, Cc1ccc2nsnc2c1NC(=O)c1ccccc1[N+](=O)[O-] -3.06%, CC(C)CC(CO)N1CCN(C(=O)c2ccc(Cl)cc2Cl)CCC1=O (stereo not given) -14%
